Test results from PubChem BioAssay.
Active and inactive are the calls of the source.

Experiments:
[1] = binders of probe aFSTL3 on microarray, primary screen, stem cell growth factor project, biochemical, small-molecule microarray, fluorescence 635/667 (AID 1064); conditions: higher = more signal;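 further: measures binding of the biotinylated anti-FSTL3 antibody to printed compounds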
[2] = binders from COS7 lysate, DM2A8 probe, primary screen, torsin A project, cell lysate, small-molecule microarray, fluorescence 635/667 (AID 1065); conditions: higher = more signal, COS7 lysate expressing mutant human TOR1A
[3] = binders of probe aFGF2 on microarray, primary screen, stem cell growth factor project, biochemical, small-molecule microarray, fluorescence 635/667 (AID 1067); conditions: higher = more signal;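 further: measures binding of biotinylated aFGF2 protein to printed compounds on slides; z-score merges feature fluorescence and signal-to-noise across triplicate slides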
[4] = binders of probe aFGF10 on microarray, primary screen, stem cell growth factor project, biochemical, small-molecule microarray, fluorescence 635/667 (AID 1071); conditions: higher = more signal;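 further: score merges 667 nm spot intensity and signal to noise from triplicate slides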
[5] = target: Neurogenic locus notch homolog protein 2 (Homo sapiens) (UniProt Q04721); experiment: Notch2 binders on small-molecule microarrays, primary screen, biochemical, small-molecule microarray, 635 nm fluorescence, stem cell growth factors (AID 1073); conditions: Notch2 binding, higher = more signal
[6] = target: Pro-neuregulin-1, membrane-bound isoform (Homo sapiens) (UniProt Q02297); experiment: NRG1 binders on small-molecule microarrays, primary screen, psychiatric disease protein project, biochemical, small-molecule microarray, fluorescence 635/667 (AID 1075); conditions: NRG1 binding, 635 nm fluorescence, higher = more signal;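 further: score combines 667 nm spot fluorescence with signal to noise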
[7] = system: Neuregulin-1 EGF-like domain; experiment: binders of neuregulin-1 EGF-like domain, primary screen, biochemical, small-molecule microarray, 635 nm fluorescence (AID 1081); conditions: small-molecule microarray binding, higher = more signal;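 further: binding of the protein to compounds printed on small-molecule microarray slides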
[8] = FRG1 promoter luciferase signal modulators, primary screen, FRG1 inhibition for FSHD, cell-based, C2C12 myotubes, firefly/Renilla luciferase, luminescence (AID 1084); conditions: higher = more signal, called active from +8 up or from −8 down
[9] = binders of probe aFST on microarray, primary screen, stem cell growth factor project, biochemical, small-molecule microarray, fluorescence 635/667 (AID 1086); conditions: higher = more signal;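 further: score merges 667 nm fluorescence with signal-to-noise of each printed compound spot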
[10] = binders of probe aHhip on microarray, primary screen, stem cell growth factor project, biochemical, small-molecule microarray, fluorescence 635/667 (AID 1087); conditions: higher = more signal;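 further: score merges spot fluorescence at 667nm with spot signal to noise ratio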

Chain of Pro-neuregulin-1, membrane-bound isoform (Homo sapiens) (Q02297 whole entry, looked up, the tested form may be a part, canonical isoform): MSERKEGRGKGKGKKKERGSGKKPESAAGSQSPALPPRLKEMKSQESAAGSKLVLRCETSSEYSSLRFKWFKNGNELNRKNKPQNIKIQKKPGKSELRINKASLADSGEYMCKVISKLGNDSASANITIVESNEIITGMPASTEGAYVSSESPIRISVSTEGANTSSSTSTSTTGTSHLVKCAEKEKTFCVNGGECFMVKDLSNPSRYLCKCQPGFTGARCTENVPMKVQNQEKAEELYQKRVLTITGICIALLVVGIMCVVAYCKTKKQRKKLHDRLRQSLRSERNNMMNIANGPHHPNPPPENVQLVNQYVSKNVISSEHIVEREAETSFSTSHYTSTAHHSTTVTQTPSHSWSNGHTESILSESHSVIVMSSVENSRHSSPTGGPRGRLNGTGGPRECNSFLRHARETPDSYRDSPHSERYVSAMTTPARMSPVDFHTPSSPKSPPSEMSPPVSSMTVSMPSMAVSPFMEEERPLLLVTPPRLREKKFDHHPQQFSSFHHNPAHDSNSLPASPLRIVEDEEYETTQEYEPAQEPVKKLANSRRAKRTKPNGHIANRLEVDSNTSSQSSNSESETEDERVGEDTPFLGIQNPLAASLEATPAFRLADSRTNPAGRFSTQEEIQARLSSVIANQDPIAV
Chain of Neurogenic locus notch homolog protein 2 (Homo sapiens) (Q04721 whole entry, looked up, canonical isoform): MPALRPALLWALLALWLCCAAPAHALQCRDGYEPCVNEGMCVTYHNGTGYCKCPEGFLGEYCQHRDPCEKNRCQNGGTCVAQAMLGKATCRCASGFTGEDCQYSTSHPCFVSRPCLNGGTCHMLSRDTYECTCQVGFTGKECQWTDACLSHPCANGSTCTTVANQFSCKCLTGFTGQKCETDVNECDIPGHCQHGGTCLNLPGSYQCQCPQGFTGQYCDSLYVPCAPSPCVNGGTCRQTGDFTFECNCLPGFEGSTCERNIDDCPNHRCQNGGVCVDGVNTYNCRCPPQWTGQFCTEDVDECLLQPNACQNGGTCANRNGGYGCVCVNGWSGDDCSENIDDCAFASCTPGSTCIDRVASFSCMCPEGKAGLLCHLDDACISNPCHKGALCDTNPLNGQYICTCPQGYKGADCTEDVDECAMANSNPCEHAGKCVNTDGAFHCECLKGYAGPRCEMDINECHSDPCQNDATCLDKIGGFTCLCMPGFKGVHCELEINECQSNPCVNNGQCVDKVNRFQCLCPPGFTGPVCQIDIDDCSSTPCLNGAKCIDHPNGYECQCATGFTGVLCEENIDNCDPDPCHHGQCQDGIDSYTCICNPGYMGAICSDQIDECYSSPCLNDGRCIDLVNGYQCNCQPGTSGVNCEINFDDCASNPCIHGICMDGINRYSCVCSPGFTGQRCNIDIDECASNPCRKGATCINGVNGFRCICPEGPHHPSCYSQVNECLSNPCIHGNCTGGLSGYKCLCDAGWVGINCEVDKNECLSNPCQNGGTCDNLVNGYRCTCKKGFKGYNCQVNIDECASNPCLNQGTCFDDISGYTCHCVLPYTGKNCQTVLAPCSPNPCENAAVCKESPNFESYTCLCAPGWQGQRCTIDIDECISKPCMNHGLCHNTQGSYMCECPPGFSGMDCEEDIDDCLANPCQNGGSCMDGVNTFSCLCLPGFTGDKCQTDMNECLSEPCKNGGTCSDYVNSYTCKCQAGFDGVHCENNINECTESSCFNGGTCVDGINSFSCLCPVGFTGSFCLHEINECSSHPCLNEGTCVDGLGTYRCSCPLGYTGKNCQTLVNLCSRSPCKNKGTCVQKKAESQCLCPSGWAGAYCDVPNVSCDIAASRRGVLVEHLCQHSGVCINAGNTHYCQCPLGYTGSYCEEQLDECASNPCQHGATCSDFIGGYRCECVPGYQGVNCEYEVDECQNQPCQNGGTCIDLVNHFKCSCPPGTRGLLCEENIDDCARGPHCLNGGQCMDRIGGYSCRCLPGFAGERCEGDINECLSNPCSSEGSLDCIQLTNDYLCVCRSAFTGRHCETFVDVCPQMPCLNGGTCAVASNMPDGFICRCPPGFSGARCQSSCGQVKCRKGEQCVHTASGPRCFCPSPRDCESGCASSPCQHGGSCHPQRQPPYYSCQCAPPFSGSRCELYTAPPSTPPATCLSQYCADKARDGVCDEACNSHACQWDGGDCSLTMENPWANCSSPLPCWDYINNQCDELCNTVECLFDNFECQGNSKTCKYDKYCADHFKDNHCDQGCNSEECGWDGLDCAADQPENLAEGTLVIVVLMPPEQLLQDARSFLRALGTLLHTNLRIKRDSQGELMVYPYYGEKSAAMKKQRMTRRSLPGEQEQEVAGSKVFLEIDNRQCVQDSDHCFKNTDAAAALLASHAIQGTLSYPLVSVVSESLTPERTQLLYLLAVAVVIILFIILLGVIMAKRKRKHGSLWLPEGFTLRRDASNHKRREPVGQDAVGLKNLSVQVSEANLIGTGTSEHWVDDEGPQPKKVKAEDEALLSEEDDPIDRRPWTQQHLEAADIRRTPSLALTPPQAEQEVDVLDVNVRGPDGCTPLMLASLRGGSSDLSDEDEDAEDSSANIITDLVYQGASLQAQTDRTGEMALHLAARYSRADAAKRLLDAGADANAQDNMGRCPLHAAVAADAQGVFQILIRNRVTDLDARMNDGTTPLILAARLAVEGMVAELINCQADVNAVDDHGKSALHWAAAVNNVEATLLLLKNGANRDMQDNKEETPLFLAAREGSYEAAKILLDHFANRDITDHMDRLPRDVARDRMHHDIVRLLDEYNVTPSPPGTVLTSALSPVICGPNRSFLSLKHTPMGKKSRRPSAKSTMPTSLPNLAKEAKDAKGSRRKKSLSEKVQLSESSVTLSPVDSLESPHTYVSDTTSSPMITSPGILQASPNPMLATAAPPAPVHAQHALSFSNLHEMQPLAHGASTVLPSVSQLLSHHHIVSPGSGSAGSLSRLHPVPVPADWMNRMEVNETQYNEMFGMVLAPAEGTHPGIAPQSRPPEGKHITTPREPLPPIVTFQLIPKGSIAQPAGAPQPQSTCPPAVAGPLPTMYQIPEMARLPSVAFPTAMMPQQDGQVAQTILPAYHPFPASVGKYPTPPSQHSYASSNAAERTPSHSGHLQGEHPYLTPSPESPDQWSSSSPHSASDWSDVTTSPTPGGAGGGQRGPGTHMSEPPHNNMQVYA

| Compound | composite z-score [1] | composite z-score [2] | composite z-score [3] | composite z-score [4] | composite z-score [5] | composite z-score [6] | composite z-score [7] | z-score [8] | composite z-score [9] | composite z-score [10] |
| --- | --- | --- | --- | --- | --- | --- | --- | --- | --- | --- |
| O=C1OCCC/C=C\[C@H]2OC34C=CCN(Cn5nnc6ccccc65)C(=O)[C@H]3N(CCCCCO)C(=O)[C@@H]4C12 (stereo not given in full) | 0.0227 | -0.126 | -0.145 | -0.821 | -0.919 | 0.865 | 0.443 | 0.406 (inactive) | -0.666 | -0.206 |
| CCCCC=C[C@@H](NC(=O)c1ccco1)c1ccccc1 | -0.0252 | 0.0908 | 0.0603 | 0.372 | 0.929 | 0.783 | -0.628 | 1.36 (inactive) | 0.199 | 0.525 |
| CCOC(=O)C[C@H]1[C@H](OC(=O)Cc2ccc3c(c2)OCO3)[C@@H](NC(=O)c2ccc(-c3ccccc3)cc2)c2cc(OCCCO)ccc2N1C(=O)c1ccccc1 | -0.386 | -0.0093 | -0.0144 | 0.585 | 0.537 | 0.371 | 0.797 | -3.42 (inactive) | 0.239 | -0.374 |
| Cc1ccc(F)cc1S(=O)(=O)N[C@@H]1CCN(Cc2ccc(-c3ccccc3)cc2)C1 | 0.111 | 0.504 | -0.0894 | 1.04 | 0.332 | 0.0558 | 1.07 | -1.72 (inactive) | 0.204 | 0.107 |
| COC(=O)c1ccc(C23CC2(C(NP(=O)(c2ccccc2)c2ccccc2)c2ccccc2)C3)cc1 (stereo not given) | 0.741 | 0.275 | -0.0009 | 0.0592 | 1.73 | 2.26 | 1.17 | -4.52 (inactive) | 1.73 | 0.0596 |
| CCOC(=O)C1=CCC(c2ccc(C#N)cc2)N(S(=O)(=O)c2ccc(C)cc2)C1 (stereo not given) | 0.657 | 0.359 | 0.165 | 0.446 | 1.67 | 1.32 | 1.27 | -3.85 (inactive) | 1.27 | 0.11 |
| Cc1ccc(S[C@]2(C(=O)NCC(C)C)CC(=O)N(Cc3ccccc3Cl)[C@@H]2c2ccc(CO)cc2)cc1 | 1.27 | -0.48 | -0.151 | -0.584 | -1.36 | -0.612 | -0.232 | -2.55 (inactive) | -0.982 | -0.284 |
| CN1C(=O)C2C(C1=O)C1C=C(CCCO)C2C(c2cccs2)N1C (stereo not given) | -0.855 | 1.65 | -0.2 | 0.524 | -0.508 | 0.822 | 1.19 | 0.22 (inactive) | -0.225 | -0.579 |
| COC(=O)[C@@]1(Cc2ccccc2N=[N+]=[N-])COC(c2ccc(OCCCO)cc2)=N1 | 1.34 | 2.03 | -0.0706 | -0.282 | 0.0164 | 1.24 | 1.21 | -0.904 (inactive) | 0.498 | 0.0176 |
| O=c1cccc(CCc2ccccc2)o1 | -0.587 | -0.322 | -0.0909 | 0.0466 | -0.321 | 0.93 | 1.16 | 1.17 (inactive) | -0.104 | 0.0251 |
| COC(=O)c1ccc(C(O)C2C=CC3C(=O)N(C)C(=O)C3N2NC(=O)OC(C)(C)C)o1 (stereo not given) | -0.0154 | 0.252 | 0.0942 | 1.03 | 1.48 | 1.34 | 1.29 | 0.896 (inactive) | 0.76 | -0.0024 |
| Cc1cc(C)cc(N2C(=O)CS(=O)(=O)C2c2cccc([N+](=O)[O-])c2)c1 (stereo not given) | 0.228 | 0.661 | 0.245 | 0.366 | 1.17 | 1.63 | 1.04 | -1.47 (inactive) | 1.18 | 1.53 |
| CCN(CC)c1ccc(N2CC=CC34O[C@@H]5/C=C\CCCOC(=O)C5[C@H]3C(=O)N(C(CO)C(C)C)[C@@H]4C2=O)cc1 (stereo not given in full) | 0.0964 | -1.2 | -0.159 | -0.381 | -0.686 | 1.78 | 0.897 | 0.455 (inactive) | -0.406 | 0.0142 |
| CC(C)(C)OC(=O)CC[C@@]1(C(=O)O)N=C(c2ccc(OCCCO)cc2)O[C@@H]1c1ccccc1N=[N+]=[N-] | 1.09 | 1.56 | 0.0918 | 1.11 | 0.984 | 1 | 1.15 | 6.94 (inactive) | 0.457 | -0.277 |
| COCCOC(=O)N1C(=O)[C@@]2(c3cc(C#CCCO)ccc31)[C@H](c1ccccc1OCCO)N1[C@H](c3ccccc3)[C@H](c3ccccc3)OC(=O)[C@H]1[C@@H]2C(=O)N1CCN(c2ncccn2)CC1 | 0.546 | -0.481 | 0.0763 | 0.949 | 1.55 | 1.66 | 1.26 | -1.54 (inactive) | 1.4 | 0.463 |
| C=CC[C@]1(C(=O)N2CCOCC2)N=C(c2ccc(OCCCO)cc2)O[C@H]1c1ccccc1 | 0.744 | 0.905 | 0.0445 | 0.147 | 0.618 | 2.1 | 1.25 | 0.54 (inactive) | 0.374 | -0.251 |
| CC(=O)NCCCC[C@@H]1NC(=O)[C@H]2C[C@@H](C(=O)NCCCCCC[N+](C)(C)C)[C@@H](c3cccc(OCCO)c3)N2C1=O | -0.374 | 0.645 | -0.0894 | 0.245 | 0.117 | 1.5 | 1.42 | 5.18 (inactive) | -0.0568 | -0.201 |
| C=CCNC(=O)[C@H]1[C@@H]2C(=O)O[C@@H](c3ccccc3)[C@@H](c3ccccc3)N2[C@@H](c2ccc(O)cc2)[C@]12C(=O)N(C(=O)OCCOC)c1ccc(C#CCCO)cc12 | 0.174 | 1.93 | -0.154 | 0.932 | 0.0576 | 1.33 | 1.32 | -4.26 (inactive) | -0.0024 | -0.0618 |
| CCN(CC)c1ccc(N2CC=CC34O[C@@H]5C=CCCOC(=O)C5[C@H]3C(=O)N(CCCCCO)[C@@H]4C2=O)cc1 (stereo not given in full) | 0.373 | 2.13 | -0.116 | -0.851 | -0.788 | 1.78 | 1.01 | -0.736 (inactive) | 0.37 | -0.226 |
| COCCOC(=O)N1C(=O)[C@@]2(c3cc(C#CCNC(N)=O)ccc31)[C@H](c1ccc(O)cc1)N1[C@H](c3ccccc3)[C@H](c3ccccc3)OC(=O)[C@H]1[C@@H]2C(=O)NC[C@H](O)c1ccccc1 | 0.134 | 1.16 | 0.109 | 0.846 | 1.01 | 0.743 | 0.866 | -0.463 (inactive) | 1.55 | 0.127 |
| CC(C)C(=C=CC[C@@H](O)c1ccccc1OCCO)C[C@@H](O)c1ccccn1 | -0.438 | -0.0682 | -0.153 | 0.477 | 0.0623 | 0.0795 | 1.19 | -0.306 (inactive) | 0.272 | 0.176 |
| O=C1OCC=C[C@H]2OC34C=CCN(c5ccc(Cl)cc5)C(=O)[C@H]3N(CCCCCCO)C(=O)[C@@H]4[C@@H]12 (stereo not given in full) | 1.06 | -0.793 | -0.163 | -0.688 | -0.737 | 2.26 | 1.53 | 1.16 (inactive) | -0.455 | -0.271 |
| C=CC[C@@]1(C(=O)N2CCOCC2)N=C(c2ccc(OCCCO)cc2)O[C@@H]1c1ccccc1N=[N+]=[N-] | 0.529 | 0.985 | -0.0073 | 0.853 | 1.53 | 1.44 | 1.19 | -0.469 (inactive) | 0.993 | 0.21 |
| O=C1O[C@H](c2ccccc2)[C@H](c2ccccc2)N2[C@H]1[C@@H](C(=O)O)[C@]1(C(=O)Nc3ccc(C#CC4(O)CCCCCC4)cc31)[C@H]2c1ccc(OCCO)cc1 | -0.133 | -0.337 | 0.0201 | 0.564 | 0.263 | 1.85 | 1.14 | 1.11 (inactive) | 1.07 | -0.0994 |
| C[C@H]1NC(=O)[C@H](Cc2ccccc2)NC(=O)[C@@]23C(=O)N[C@@H](Cc4ccccc4)C2[C@H](C)[C@@]2(C)O[C@H]2C3/C=C/C/C=C\CNC1=O (stereo not given in full) | -0.231 | 0.32 | -0.0878 | -0.32 | -0.221 | -0.547 | -0.867 | 0.049 (inactive) | -0.146 | 0.238 |
| CCCCC=C[C@@H](NC(=O)c1ccc(C(=O)OC)cc1)c1ccccc1 | 0.026 | 0.0108 | -0.116 | 0.213 | 1.31 | 0.919 | 0.903 | 1.86 (inactive) | 0.474 | -0.189 |
